This is part of a sample that, as a whole, favours compounds with a hit. Of some 79,000 tested, about 15% had one in any assay. Unmarked numbers belong to inactive results. Active and inactive are the calls of the source. Rule as the data show it: active = growth inhibition above about 70%; inactive = the rest.
What was measured:
[1] = NCI Yeast Anticancer Drug Screen. Data for the rad50 strain (AID 155);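 also: 0% = growth of vehicle-only cultures of the same strain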; settings: S. cerevisiae rad50 strain growth inhibition; at 50.0 µM; stronger effect = higher value
Procedure, shortened: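 Cells are treated with compound, grown, and their growth is then scored against vehicle-only cultures of the same repair-deficient yeast strain.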

[2] = NCI Yeast Anticancer Drug Screen. Data for the mec2-1 strain (AID 157); settings: S. cerevisiae mec2-1 strain, at 50.0 µM, stronger effect = higher value
Procedure, shortened: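 Yeast mec2-1 mutant treated with compound. Readout: growth inhibition vs vehicle controls.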

[3] = NCI Yeast Anticancer Drug Screen. Data for the sgs1 mgt1 strain (AID 161);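 also: 0% = growth of cultures given vehicle only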; settings: S. cerevisiae sgs1 mgt1 strain, at 50.0 µM, stronger effect = higher value
Procedure, shortened: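 Test agents were incubated with a DNA-repair-mutant yeast strain. Growth was then read and compared against vehicle-treated controls.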

[4] = NCI Yeast Anticancer Drug Screen. Data for the cln2 rad14 strain (AID 165);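 also: 0% = growth equal to vehicle treated cultures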; settings: S. cerevisiae cln2 rad14 strain, at 50.0 µM, stronger effect = higher value
Procedure, shortened: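 cln2 rad14 yeast strain; compound exposure; growth inhibition read vs vehicle controls.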

[5] = NCI Yeast Anticancer Drug Screen. Data for the bub3 strain (AID 167); settings: S. cerevisiae bub3 mutant strain, at 50.0 µM, stronger effect = higher value
Procedure, shortened: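 Part of a panel of yeast mutants defective in DNA damage repair or cell cycle regulation. Each strain is grown with compound, and inhibition is calculated relative to solvent-treated cultures.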

[6] = NCI Yeast Anticancer Drug Screen. Data for the mlh1 rad18 strain (AID 175); settings: S. cerevisiae mlh1 rad18 strain growth inhibition; at 50.0 µM; stronger effect = higher value
Procedure, shortened: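 Yeast w/ defined DNA-repair lesions; compound exposure; growth vs vehicle controls → % inhibition.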

| Structure (SMILES) | growth inhibition [1] | growth inhibition [2] | growth inhibition [3] | growth inhibition [4] | growth inhibition [5] | growth inhibition [6] |
| --- | --- | --- | --- | --- | --- | --- |
| O=Cc1ccc(OC(=O)c2ccccc2)cc1 | -6.35% | -25.6% | 13.3% | -13.3% | -1.25% | 3.95% |
| CCC(C)(CCC(C)C)c1ccncc1 (stereo unspecified) | -3.45% | 9.3% | -0.05% | -8.45% | -0.75% | 3.05% |
| N#Cc1c2c([nH]c(=O)c1C#N)CCCC2 | 15.5% | 10.5% | 3.2% | 9.15% | -8.75% | -23.1% |
| Cc1ccc(-c2cn3c(nc4ccccc43)c(-c3ccccc3)n2)cc1 | -25.6% | -26.9% | -41.6% | -53.4% | -26.1% | -45% |
| COc1cc(OC)c(C(C)=O)c(C(C)=O)c1 | -15.8% | -13.6% | -13.6% | -5.3% | -10.6% | -2.55% |
| COc1cnnc2ccccc12 | 12.8% | 3.2% | 4.6% | -2.35% | -0.9% | 14.3% |
| O=[N+]([O-])c1cc2c(cc1O)[nH]c1cccc([N+](=O)[O-])c12 | -2.25% | -11.4% | -42.5% | 21.1% | -15.8% | -22.6% |
| CC(=O)NCC1CCCO1 (stereo unspecified) | 2.65% | -18.6% | -20.4% | 3.85% | 3.75% | -5.9% |
| c1ccc2c(c1)ccc1cc3c(ccc4ccccc43)cc12 | 15.3% | -11.3% | 7.9% | 13.2% | 34.6% | 12.4% |
| Cc1c(C)c(C)c(CNNC(=S)Nc2ccc(S(=O)(=O)N3CCCCC3)cc2)c(C)c1C | -4.5% | -17.9% | 9.25% | 8.6% | 6.4% | 7.6% |
| Nc1[nH]c(=S)[nH]c(=O)c1NS(=O)(=O)c1ccccc1 | 3.65% | -1.6% | 12.6% | -4.85% | -10.2% | 18.4% |
| Nc1ccn(C2CC(F)C(CO)O2)c(=O)n1 (stereo unspecified) | 19.6% | 11.2% | 17.2% | 1.5% | 7% | -1.8% |
| CCCCc1c2c(nc3c1CCc1cc4c(nc1-3)-c1nc3c(c(CCCC)c1CC4)CCC/C3=C\c1ccccc1)/C(=C/c1ccccc1)CCC2 | 16.6% | 3.2% | -0.25% | 5.4% | 5.05% | 2.8% |
| C[n+]1ccccc1/C=C/c1ccc2c(c1)OCO2 | 18.3% | 5.9% | 22.5% | -0.45% | 29.9% | 6.6% |
| CCCCOCCC1CCNCC1 | -46% | -44.1% | -51.5% | 10.8% | -48% | -24% |
| COc1ccc2ccccc2c1CN1CCOCCOCCN(Cc2c(OC)ccc3ccccc23)CCOCCOCC1 | -18.1% | -34.5% | -23.4% | -28.1% | 5.75% | -29.4% |
| COC(C(=O)CN(C)C)(c1ccccc1)c1ccccc1 | 4% | -11.1% | -1.85% | 6.45% | -26.8% | 23.5% |
| Cc1cc2c(cc1Cl)SSc1cc(Cl)c(C)cc1S(=O)(=O)Nc1nc(N)nn1C(O)n1nc(N)nc1NS2(=O)=O | 7.65% | 11.4% | 9.1% | 20.7% | 30.4% | 0.45% |
| CCOc1cccc(N(CC)CC)c1 | 33.9% | 2.05% | -20% | -64.5% | -14.2% | 13.4% |
| N#CCCCCCCCCCCC(=O)O | -24.6% | -55.9% | 1.95% | 1.45% | -59.4% | -10.2% |
| Cc1ccccc1C(=O)c1ccccc1Cc1cccc2ccccc12 | -2.4% | -10.3% | -10.2% | 1.1% | 8.95% | -22.9% |

| Structure (SMILES) | growth inhibition [1] | growth inhibition [2] | growth inhibition [3] | growth inhibition [4] | growth inhibition [5] | growth inhibition [6] |
| --- | --- | --- | --- | --- | --- | --- |
| O=C1N2CCCSC2=NC1(c1ccccc1)c1ccccc1 | -7.15% | 0.7% | 1.75% | 11.2% | 13.2% | -0.05% |
| CC1=C(C(=O)Nc2ccccc2)C(c2ccc(C3C(C(=O)Nc4ccccc4)=C(C)NC(C)=C3C(=O)Nc3ccccc3)cc2)C(C(=O)Nc2ccccc2)=C(C)N1 | 70% (active) | 71.6% (active) | 53% | 41.5% | 82.5% (active) | 84.8% (active) |
| NNC(=S)N/N=C/C(Cl)=C(\Cl)C(=O)O | -2.2% | -13.2% | 1.8% | -2% | 0.1% | -1.75% |
| CCCCCCCCCCCCCCCC(=O)O | -12.9% | -34.1% | -18.9% | -2.9% | -29.8% | -34.9% |
| Cc1ccc(C)c(NC(=O)c2ccc([N+](=O)[O-])cc2)c1 | -4.55% | 17.4% | 10% | -11.8% | 16.4% | 23.6% |
| O=C1c2ccccc2C(=O)N1C1CCCCC1 | 7.15% | 35.9% | 22.4% | -4.25% | 56.4% | -16.6% |
| Cc1ccc(NC(=O)CCSC(=O)Nc2ccc(C)cc2)cc1 | -1.2% | -2.65% | -7.05% | 21.2% | 8.1% | 7.9% |
| CCCCCCCN=C(N)CSSCC(N)=NCCCCCCC | 98.9% (active) | 99% (active) | 99.3% (active) | 98.7% (active) | 98.9% (active) | 99.2% (active) |
| CCOc1ccc(CO)cc1 | 8.5% | 0.2% | 8.55% | 34% | -8.95% | -38.8% |
| COC(=O)c1cc(C)cc(N(c2ccccc2[N+](=O)[O-])S(=O)(=O)c2ccc(C)cc2)c1C | 15.9% | -9.35% | -25.3% | 1.2% | -10.3% | -9% |
| CN(C)c1nc(-c2ccccc2)c(Cc2ccccc2)c(=O)o1 | -1.9% | -4.15% | 20.5% | -4.25% | 7.25% | 7.8% |
| COC(=O)c1cc2ccccc2[nH]1 | 4% | 8% | -7.6% | -15.3% | -11.9% | -13.8% |
| Cc1nc(CO)cc(=O)[nH]1 | 19.6% | -5.5% | 12.2% | 9.85% | -25.4% | 14.1% |
| CCCCOC1OC[N+](C)(C)CC1(C)C (stereo unspecified) | 20.2% | -2.65% | -10.1% | 3.7% | -0.45% | 26.2% |
| Cc1ccc(=O)n(Cc2ccccc2)n1 | -8.25% | -31.9% | -11.8% | 21.1% | -12.2% | 2.75% |
| O=c1c2c(oc(=Nc3ccccc3)n1-c1ccccc1)CC1(CCCCC1)C2 | 5.45% | 1.75% | -0.1% | -15.2% | -10.9% | -4.2% |
| C=C1C(=O)C23CC1C[C@H](OC(C)=O)C2C1(C)C(OC(C)=O)C[C@H](O)C(C)(C)[C@H]1C(O)[C@@H]3OC(C)=O (stereo partly specified) | 9.8% | -3.85% | 3.25% | -2.95% | 24.1% | 20.3% |
| CN(C)c1ccc2c(c1)Cc1cc(N3C(=O)C=CC3=O)ccc1-2 | 97.3% (active) | 98% (active) | 98.9% (active) | 97.6% (active) | 98.2% (active) | 98.5% (active) |
| CCCCCCOC(=O)C(O)C(C)(Cl)c1ccccc1 (stereo unspecified) | 11.3% | 9.9% | 4.6% | 15.9% | 12.6% | 13.7% |
| Cc1ccc([N+](=O)[O-])cc1NC(=O)N(C)Cc1ccc(Cl)cc1 | 5.5% | 24.2% | -12.2% | -5.35% | -5.4% | -8.9% |

— PubChem BioAssay (NCI)
